# Data reported in the supplement of paper PMC10849652.
# The full data set covers some 7,900 targets. This sample favours those with a hit. About 0.6% of all pairs of compound and target were hits. Values without a mark were called inactive.
# How the values were obtained:
# Assay in all cases: log2 fold change, soluble protein after heating vs DMSO (PISA); higher = thermal stabilisation; K562 cells, 10 uM, 30 min; active = over 0.2 and 3.5 SD of the protein, either way, in both replicates (recomputed)
# erlotinib = compound: C#Cc1cccc(Nc2ncnc3cc(OCCOC)c(OCCOC)cc23)c1 [erlotinib]
# In short: (§1)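 Soluble protein was quantified by TMTpro 16plex LC-MS/MS after channel sums were equalised. It was obtained as the supernatant after 21,000xg for 90 min from pooled aliquots of K562 cells (2×10^6 cells/mL, 10 μM compound, 30 min) heated for 3 min across 48°C-58°C and extracted in PBS with 0.5% NP-40 at 4°C. Thermal stability values are relative to control samples and come from duplicates. They are given as log2 fold changes.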
# [1] = compound: C/C(=N\NC(=O)C1=CC(=CC=C1)S(=O)(=O)N2CCOCC2)/C3=C(C=CC(=C3)Cl)O
# In short: as §1
# [2] = compound: C1=CC(=C(C=C1Cl)C2=NC3=NC=CN=C3C(=N2)NC4=CC=NC=C4)F
# In short: as §1
# [3] = compound: C1=CC(=CC=C1C2=NC3=C(N2)C=C(C=C3)C(=O)N)OC4=CC=C(C=C4)Cl
# In short: as §1
# [4] = compound: C1=CC2=C(C=CC(=C2)/C=C\3/C(=O)NC(=NCC4=CC=CS4)S3)N=C1
# In short: as §1
# [5] = compound: C1=CC2=NC=CN=C2C=C1/C=C/3\C(=O)NC(=O)S3
# In short: as §1
# [6] = compound: C1=CC=C(C=C1)C2=NC(=C(N2)C3=CC=NC=C3)C4=CC(=C(C=C4)Cl)O
# In short: as §1
# [7] = compound: C1=CC=C2C(=C1)C3=NNC4=CC=CC(=C43)C2=O
# In short: as §1
# [8] = compound: C1CCN(C1)C(=O)NC2=CC=CC(=C2)NC3=NC=C(C(=N3)NCCC4=CN=CN4)Br
# In short: as §1
# [9] = compound: C1CN(CCC1(CC2=CC=C(C=C2)Cl)N)C3=NC=NC4=C3C=CN4
# In short: as §1
# IRAK-1-4 Inhibitor I = compound: C1COCCN1CCN2C3=CC=CC=C3N=C2NC(=O)C4=CC(=CC=C4)[N+](=O)[O-] [IRAK-1-4 Inhibitor I]
# In short: as §1
# ibrutinib = compound: C=CC(=O)N1CCC[C@@H](n2nc(-c3ccc(Oc4ccccc4)cc3)c3c(N)ncnc32)C1 [ibrutinib]
# In short: as §1
# [10] = compound: CC(=O)c1cnc2ccc(-c3cc(Cl)c(O)c(Cl)c3)nc2c1N[C@H]1CC[C@H](CN(C)C)CC1
# In short: as §1
# ralimetinib = compound: CC(C)(C)Cn1c(N)nc2ccc(-c3[nH]c(C(C)(C)C)nc3-c3ccc(F)cc3)nc21 [ralimetinib]
# In short: as §1
# [11] = compound: CC(C)(O)CC(=O)NCCn1ccc2ncnc(Nc3ccc(Oc4cccc(C(F)(F)F)c4)c(Cl)c3)c21
# In short: as §1
# [12] = compound: CC(C)C1=C2N=C(C=C(N2N=C1)NCC3=CC=CC=C3)NCCCCCCN
# In short: as §1
# [13] = compound: CC(C)C[C@@H](C=O)NC(=O)[C@H](CC(C)C)NC(=O)[C@H](CC(C)C)NC(=O)OCc1ccccc1
# In short: as §1
# pinometostat = compound: CC(C)N(C[C@H]1O[C@@H](n2cnc3c(N)ncnc32)[C@H](O)[C@@H]1O)[C@H]1C[C@@H](CCc2nc3cc(C(C)(C)C)ccc3[nH]2)C1 [pinometostat]
# In short: as §1
# [14] = compound: CC1=C(C(CC(=O)N1)C2=CC=C(C=C2)C(F)(F)F)C(=O)NC3=C(C=C4C(=C3)C=NN4)F
# In short: as §1
# [15] = compound: CC1=C(C2=C(C=C1)C(=O)C3=CC=CC=C3N2CCCN)C
# In short: as §1
# Sequence of UniProt Q8IX18 (Q8IX18 whole entry, looked up): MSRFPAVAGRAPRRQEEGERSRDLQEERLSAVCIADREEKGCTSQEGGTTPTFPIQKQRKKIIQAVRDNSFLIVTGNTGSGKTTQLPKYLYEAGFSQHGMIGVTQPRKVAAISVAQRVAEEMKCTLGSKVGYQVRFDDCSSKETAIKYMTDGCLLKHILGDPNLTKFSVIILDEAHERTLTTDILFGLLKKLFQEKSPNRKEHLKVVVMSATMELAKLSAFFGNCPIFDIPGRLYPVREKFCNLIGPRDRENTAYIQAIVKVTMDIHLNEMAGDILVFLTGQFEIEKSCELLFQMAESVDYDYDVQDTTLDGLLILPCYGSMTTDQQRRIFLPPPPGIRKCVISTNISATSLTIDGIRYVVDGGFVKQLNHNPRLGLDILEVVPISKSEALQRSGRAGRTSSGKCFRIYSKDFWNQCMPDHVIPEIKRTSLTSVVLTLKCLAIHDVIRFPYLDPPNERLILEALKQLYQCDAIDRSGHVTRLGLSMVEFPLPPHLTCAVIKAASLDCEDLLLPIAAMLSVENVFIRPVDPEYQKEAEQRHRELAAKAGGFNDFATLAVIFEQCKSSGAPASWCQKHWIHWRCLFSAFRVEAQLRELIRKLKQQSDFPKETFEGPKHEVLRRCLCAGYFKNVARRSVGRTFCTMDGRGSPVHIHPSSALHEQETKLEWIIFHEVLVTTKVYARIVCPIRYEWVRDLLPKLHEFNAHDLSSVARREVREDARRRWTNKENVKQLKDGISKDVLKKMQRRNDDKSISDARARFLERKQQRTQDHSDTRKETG
# Sequence of UniProt Q9C073 (Q9C073 whole entry, looked up): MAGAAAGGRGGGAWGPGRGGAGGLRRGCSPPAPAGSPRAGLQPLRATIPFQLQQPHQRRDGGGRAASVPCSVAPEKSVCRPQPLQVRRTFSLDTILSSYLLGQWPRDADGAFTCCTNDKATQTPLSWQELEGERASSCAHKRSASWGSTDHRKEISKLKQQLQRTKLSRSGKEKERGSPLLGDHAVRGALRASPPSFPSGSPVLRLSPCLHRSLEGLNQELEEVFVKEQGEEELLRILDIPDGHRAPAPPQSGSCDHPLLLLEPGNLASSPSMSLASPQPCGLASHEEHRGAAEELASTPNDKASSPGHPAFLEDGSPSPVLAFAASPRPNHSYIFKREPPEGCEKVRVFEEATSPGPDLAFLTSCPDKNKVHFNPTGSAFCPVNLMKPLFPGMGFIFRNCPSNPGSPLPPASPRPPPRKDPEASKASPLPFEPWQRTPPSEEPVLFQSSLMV
# Sequence of UniProt P12259 (P12259 whole entry, looked up): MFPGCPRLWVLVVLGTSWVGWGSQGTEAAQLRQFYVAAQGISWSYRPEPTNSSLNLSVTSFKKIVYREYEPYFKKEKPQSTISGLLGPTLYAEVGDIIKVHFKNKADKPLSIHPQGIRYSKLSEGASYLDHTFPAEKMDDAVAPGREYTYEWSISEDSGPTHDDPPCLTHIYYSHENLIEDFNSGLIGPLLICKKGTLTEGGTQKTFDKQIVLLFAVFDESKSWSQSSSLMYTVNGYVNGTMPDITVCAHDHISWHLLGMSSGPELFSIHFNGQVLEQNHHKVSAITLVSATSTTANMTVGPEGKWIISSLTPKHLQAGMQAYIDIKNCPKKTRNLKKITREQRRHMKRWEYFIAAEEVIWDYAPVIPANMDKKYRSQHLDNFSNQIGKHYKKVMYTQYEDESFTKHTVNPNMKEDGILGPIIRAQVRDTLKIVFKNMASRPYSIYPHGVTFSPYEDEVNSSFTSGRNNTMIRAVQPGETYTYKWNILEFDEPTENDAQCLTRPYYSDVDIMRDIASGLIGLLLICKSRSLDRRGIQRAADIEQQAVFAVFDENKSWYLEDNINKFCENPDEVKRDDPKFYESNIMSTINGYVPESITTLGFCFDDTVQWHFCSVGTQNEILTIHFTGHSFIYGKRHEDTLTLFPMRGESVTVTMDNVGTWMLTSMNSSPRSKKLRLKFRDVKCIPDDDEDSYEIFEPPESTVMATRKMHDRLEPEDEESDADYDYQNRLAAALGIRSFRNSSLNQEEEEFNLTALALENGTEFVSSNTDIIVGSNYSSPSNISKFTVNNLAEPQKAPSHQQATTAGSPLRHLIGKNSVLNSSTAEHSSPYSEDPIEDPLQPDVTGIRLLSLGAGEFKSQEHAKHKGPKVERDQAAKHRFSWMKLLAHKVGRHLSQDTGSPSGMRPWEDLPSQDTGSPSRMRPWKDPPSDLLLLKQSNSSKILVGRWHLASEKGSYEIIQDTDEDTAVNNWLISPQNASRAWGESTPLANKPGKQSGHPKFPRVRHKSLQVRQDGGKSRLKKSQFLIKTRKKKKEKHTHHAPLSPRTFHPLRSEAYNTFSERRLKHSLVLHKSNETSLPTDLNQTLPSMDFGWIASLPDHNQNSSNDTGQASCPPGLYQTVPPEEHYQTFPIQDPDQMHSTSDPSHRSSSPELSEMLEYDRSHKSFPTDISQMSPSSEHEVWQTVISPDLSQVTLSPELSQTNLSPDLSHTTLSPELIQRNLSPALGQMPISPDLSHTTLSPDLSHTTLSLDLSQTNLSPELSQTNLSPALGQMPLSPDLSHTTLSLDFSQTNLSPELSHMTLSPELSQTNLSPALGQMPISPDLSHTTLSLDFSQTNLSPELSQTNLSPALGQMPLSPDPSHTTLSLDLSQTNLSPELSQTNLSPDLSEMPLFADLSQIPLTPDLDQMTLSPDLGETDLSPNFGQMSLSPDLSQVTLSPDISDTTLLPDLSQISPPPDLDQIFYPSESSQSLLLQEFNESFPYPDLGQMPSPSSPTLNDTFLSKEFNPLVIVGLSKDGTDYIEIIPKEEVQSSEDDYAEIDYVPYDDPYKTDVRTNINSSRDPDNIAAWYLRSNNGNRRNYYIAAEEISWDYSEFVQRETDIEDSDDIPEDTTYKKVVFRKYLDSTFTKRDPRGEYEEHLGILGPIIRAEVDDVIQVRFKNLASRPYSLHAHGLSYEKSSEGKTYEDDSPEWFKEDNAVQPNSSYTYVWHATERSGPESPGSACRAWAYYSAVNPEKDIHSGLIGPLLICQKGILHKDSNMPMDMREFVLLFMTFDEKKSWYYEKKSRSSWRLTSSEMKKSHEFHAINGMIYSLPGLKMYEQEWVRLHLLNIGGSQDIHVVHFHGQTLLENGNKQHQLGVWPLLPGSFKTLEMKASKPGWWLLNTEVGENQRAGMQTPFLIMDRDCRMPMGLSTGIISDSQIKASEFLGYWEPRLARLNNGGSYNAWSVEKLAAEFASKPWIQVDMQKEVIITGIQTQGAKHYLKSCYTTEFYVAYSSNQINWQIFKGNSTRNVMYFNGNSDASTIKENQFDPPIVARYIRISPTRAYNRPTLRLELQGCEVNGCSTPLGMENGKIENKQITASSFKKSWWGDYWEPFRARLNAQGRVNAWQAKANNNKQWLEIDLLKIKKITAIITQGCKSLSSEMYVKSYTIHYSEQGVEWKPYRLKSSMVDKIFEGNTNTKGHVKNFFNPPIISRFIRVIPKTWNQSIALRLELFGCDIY
# Sequence of UniProt Q9H2P9 (Q9H2P9 whole entry, looked up): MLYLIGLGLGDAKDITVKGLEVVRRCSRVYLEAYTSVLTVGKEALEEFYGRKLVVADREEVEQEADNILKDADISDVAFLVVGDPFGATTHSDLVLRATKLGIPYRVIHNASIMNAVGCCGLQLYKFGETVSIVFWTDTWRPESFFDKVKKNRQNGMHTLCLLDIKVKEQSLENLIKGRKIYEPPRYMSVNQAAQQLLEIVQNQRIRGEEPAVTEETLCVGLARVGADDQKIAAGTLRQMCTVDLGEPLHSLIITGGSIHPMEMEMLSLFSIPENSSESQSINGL
# Sequence of UniProt Q9BW60 (Q9BW60 whole entry, looked up): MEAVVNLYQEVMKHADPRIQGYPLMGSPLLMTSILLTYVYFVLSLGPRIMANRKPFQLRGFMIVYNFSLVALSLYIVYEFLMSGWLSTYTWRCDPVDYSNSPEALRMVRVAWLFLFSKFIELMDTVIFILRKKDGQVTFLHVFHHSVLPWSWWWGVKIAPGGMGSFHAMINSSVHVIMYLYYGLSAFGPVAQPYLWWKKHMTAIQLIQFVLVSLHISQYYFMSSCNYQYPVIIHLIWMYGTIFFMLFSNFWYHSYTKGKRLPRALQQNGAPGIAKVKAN
# Sequence of UniProt Q9H4H8 (Q9H4H8 whole entry, looked up): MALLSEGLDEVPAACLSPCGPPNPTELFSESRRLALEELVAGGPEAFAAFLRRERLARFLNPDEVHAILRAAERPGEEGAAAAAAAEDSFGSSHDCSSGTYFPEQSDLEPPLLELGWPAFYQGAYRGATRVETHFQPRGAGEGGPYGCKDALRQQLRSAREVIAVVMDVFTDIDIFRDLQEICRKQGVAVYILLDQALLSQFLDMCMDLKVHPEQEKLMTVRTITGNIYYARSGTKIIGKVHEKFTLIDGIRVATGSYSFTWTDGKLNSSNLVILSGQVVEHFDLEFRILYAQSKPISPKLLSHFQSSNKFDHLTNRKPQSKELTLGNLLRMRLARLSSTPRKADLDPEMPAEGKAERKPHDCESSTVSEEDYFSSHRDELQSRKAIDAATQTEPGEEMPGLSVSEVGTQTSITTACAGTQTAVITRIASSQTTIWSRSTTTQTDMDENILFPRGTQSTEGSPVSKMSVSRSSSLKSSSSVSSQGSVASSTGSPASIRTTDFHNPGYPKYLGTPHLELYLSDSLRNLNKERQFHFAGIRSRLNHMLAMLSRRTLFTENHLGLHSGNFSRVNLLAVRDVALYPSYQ
# Sequence of UniProt O60573 (O60573 whole entry, looked up): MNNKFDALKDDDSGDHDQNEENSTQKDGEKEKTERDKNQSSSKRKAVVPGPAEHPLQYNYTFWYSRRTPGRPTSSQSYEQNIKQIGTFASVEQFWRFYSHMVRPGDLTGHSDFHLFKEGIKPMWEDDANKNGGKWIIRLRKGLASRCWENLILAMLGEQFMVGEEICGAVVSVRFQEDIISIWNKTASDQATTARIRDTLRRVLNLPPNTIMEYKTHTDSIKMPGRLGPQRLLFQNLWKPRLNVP
Target,log2 fold change (erlotinib),log2 fold change [1],log2 fold change [2],log2 fold change [3],log2 fold change [4],log2 fold change [5],log2 fold change [6],log2 fold change [7],log2 fold change [8],log2 fold change [9],log2 fold change (IRAK-1-4 Inhibitor I),log2 fold change (ibrutinib),log2 fold change [10],log2 fold change (ralimetinib),log2 fold change [11],log2 fold change [12],log2 fold change [13],log2 fold change (pinometostat),log2 fold change [14],log2 fold change [15]
ELOVL1 (UniProt Q9BW60),-0.022,0.019,-0.01,-0.059,0.036,0.011,0.069,-0.11,-0.124,0.014,0.079,-0.006,0.018,0.029,-0.197,-0.628 (active),0.036,0.063,0.016,0.099
FAM117A (UniProt Q9C073),0.127,0.054,-0.056,0.053,-0.279 (active),-0.101,-0.041,-0.129,-0.143,-0.121,-0.004,0.001,-0.833 (active),-0.125,-0.068,-0.102,0.126,-0.003,0.042,0.011
DCAF6 isoform 3 (UniProt Q58WW2),0.035,0,0.035,0.014,0.007,0.045,0.008,-0.036,0.042,0.055,0.025,-0.004,-0.018,-0.022,-0.022,0.056,0.023,-0.004,0.015,-0.034
CTNNB1 (UniProt P35222),-0.035,0.062,-0.033,0.025,0.092,0.108,0.036,-0.01,-0.002,-0.032,-0.028,-0.116,0.263,-0.045,-0.056,-0.007,0.081,-0.021,-0.057,0.003
DHX40 (UniProt Q8IX18),0.019,0.05,-0.008,0.071,0.044,0.092,-0.046,-0.034,-0.071,-0.038,0.047,-0.04,-0.069,-0.036,-0.07,-0.075,-0.038,0.047,0.061,0.096
DUS2 (UniProt Q9NX74),-0.002,-0.022,0.043,0.088,0.166,-0.011,-0.009,-0.123,-0.028,0.021,0.014,0.041,-0.063,0.033,-0.161,0.043,0.044,-0.001,0.035,-0.1
DDX39A (UniProt O00148),0.038,0.027,0.031,-0.03,-0.026,-0.068,-0.026,-0.059,-0.007,-0.019,-0.034,0.099,-0.224,0.003,-0.142,-0.327 (active),0.042,0.075,0.092,-0.28
EIF4E2 (UniProt O60573),0.013,0.056,-0.026,-0.045,-0.007,-0.054,-0.111,-0.009,-0.032,-0.008,0.064,-0.007,-0.272,0.012,-0.036,-0.109,0.118,0.043,0.056,0.116
FAM83D (UniProt Q9H4H8),0.035,0.027,-0.124,-0.015,-0.016,0.02,0.086,0.059,-0.071,-0.062,0,-0.094,0.022,0.145,-0.035,-0.232,-0.062,0.041,-0.049,0.1
EFCAB14 (UniProt O75071),0.051,-0.053,0.013,0.024,-0.049,0.033,0.159,-0.119,0.044,-0.032,-0.016,0.043,-0.196,0.135,-0.009,-0.127,-0.063,-0.061,-0.035,0.006
DPH5 isoform 5 (UniProt Q9H2P9),0,0.054,0.093,0.037,0.022,0.03,0.041,0.005,0.004,0.052,0.036,0.025,-0.01,-0.018,-0.053,0.045,-0.071,-0.009,0.022,0.027
DNAJB12 (UniProt Q9NXW2),-0.039,-0.001,0.003,0.102,0.004,0.032,0.006,-0.064,0.044,0.033,-0.026,0.004,-0.013,-0.767 (active),-0.032,-0.012,0.076,0.021,0.05,0.022
F5 (UniProt P12259),-0.122,0,-0.002,0.061,-0.096,-0.054,-0.018,-0.064,0,0.052,0.006,0.064,0.003,-0.042,0.168,-0.088,0.001,-0.016,-0.017,-0.129
EGLN1 (UniProt Q9GZT9),0.035,-0.355 (active),0.075,-0.035,0.043,-0.08,0.021,-0.02,0.01,-0.003,0.016,-0.054,-0.027,-0.034,-0.01,-0.083,0.018,0.045,-0.002,-0.029
DHX36 (UniProt Q9H2U1),-0.089,0.013,-0.08,0.031,-0.072,0.011,0.044,-0.023,0.047,-0.066,-0.053,0.014,0.001,0.111,0.009,-0.025,0.056,0.153,0.031,-0.206
DLD (UniProt P09622),0.001,-0.018,0.044,-0.083,-0.007,-0.018,0.032,-0.018,0.031,0.054,0.079,0.007,0.043,-0.004,-0.043,-0.125,-0.029,0.001,0.014,-0.008
